Pf Dd2 growth – blocks in vitro growth of P. falciparum Dd2; P. falciparum Dd2 growth, SYBR Green, 72 h; Potency, µM (titrated, usually from 28.9 µM), inactives show at the highest dose activity, negative = inhibition, actives largely listed as inhibitors; 4.3% of 120,000 active; active = well fitted inhibition curve with a large enough effect;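 note: plate controls were DMSO vehicle for no effect and reference drug for full effect; nearly all actives have a fitted effect of over 65% in size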
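Infected erythrocytes (Dd2, 0.3% parasitemia, 2.5% hematocrit final) are added to compound in RPMI-1640/Albumax II medium, grown 72 h at 37C in low oxygen, then lysed with saponin/Triton-X containing SYBR Green and read by fluorescence.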
Numbers without * were called inactive; i = inactive; ! = not confirmed by another sample; [ ] = remark or other dose. Many of the other results were omitted from the sample, so hits are more common in it than they were. Potency is the fitted concentration of half-maximal effect.

SMILES | Pf Dd2 growth
O=C(NCc1ccc2c(c1)CCN2C(=O)c1ccc(F)cc1)c1ccc(Br)o1 | 11µM*
Cc1ccc(NC(=O)N2CC(c3nnc(-c4ccncc4)o3)C3(CCOCC3)C2)c(C)c1 (configuration not stated) | 7%
Cc1nc(-c2ccccc2)sc1-c1ccc(SCC(=O)Nc2cccc(C(F)(F)F)c2)nn1 | -8%
Cc1ccc(-n2nc(C)c([C@@H]3C=C[C@@H](NC(=O)c4cccs4)C3)c2C)cc1Cl | 11µM*
Cc1ccc(CNC(=O)Cn2c(C)cc3nc4n(c(=O)c32)CCCC4)cc1 | -23%
COCc1ccc2c(c1)c(OC(C)(C)C(=O)NCCCN1CCCC1=O)nn2CCC(C)C | -30%
COc1ccc(N2C(=O)C3(CCCCC3)C2C(=O)NCCCN2CCCCC2)cc1 (configuration not stated) | 11µM*
COc1cc(CNC(=O)c2cnc3c(c2)N(c2ccccc2OC)CCC3)cc(OC)c1 | 9%[44.1 µM]
Cc1ccc2c(c1)C(c1ccccc1)N(C(=O)c1ccc(S(=O)(=O)N3CCCC3)cc1)CC(=O)N2 (configuration not stated) | -21%
CCCCCOc1ccccc1Cn1c(=O)oc2ccc(C)cc21 | 3%
O=C1CS(=O)C2(CCN(S(=O)(=O)c3ccccc3)CC2)N1CC1CC1 (configuration not stated) | -20%
COc1ccc(NC(=O)c2c(C)oc3ccc(O)c(CN4CCCC(C)C4)c23)cc1Cl (configuration not stated) | 0.4µM*
Cn1ccnc1CN1C(=O)CO[C@H](c2ccc(NC(=O)c3ccc(F)c(Cl)c3)cc2)[C@H]1CO | -10%
O=C([C@@H]1CNC[C@H](C(=O)N2CCC(c3ccncn3)CC2)C1)N1CCCC1 | 18%
CC(C)c1nc2c(c(-c3ccc(O)cc3)n1)CN(Cc1cccnc1)CC2 | i
CCc1ccc(N2C(=O)CSC23C(=O)N(Cc2ccc(C)cc2)c2ccccc23)cc1 (configuration not stated) | -21%
Cc1ccc(-n2ncc(C(=O)NCCCN3CCCCC3)c2C2CCN(C(=O)OC(C)(C)C)CC2)cc1 | 10µM*
COc1cccc(OCc2nc3c(n2Cc2ccccc2)C(=O)N(CCOc2ccccc2)CCN3)c1 | -19%
COCCN1CC(CNC(=O)c2cc(Cl)c(C)c(Cl)c2)CC1=O (configuration not stated) | -12%
CS(=O)(=O)c1cnc(NCCCn2cccn2)nc1C1CCCNC1 (configuration not stated) | 10%
CN(C)C[C@H]1O[C@@H]2C[C@@H](CC(=O)N3CCOCC3)O[C@@H]2[C@@H]1O | 8%[44.1 µM]
COCC(=O)NC[C@H]1OC[C@@H](NCc2ccc(C)cc2)[C@@H]1O | 11%[44.1 µM]
CCC(=O)N1c2ccccc2CC1C(=O)NCCN1CCN(c2cccc(Cl)c2)CC1 (configuration not stated) | -23%
COCC(=O)NC[C@H]1OC[C@@H](NC2CCN(C)CC2)[C@@H]1O | 36%[44.1 µM]
CCCCNC(=O)CC(c1cccc(OC)c1)c1c[nH]c2ccccc12 (configuration not stated) | i
SMILES | Pf Dd2 growth
O=[S+]1([O-])NCC2(CCN(Cc3ccc(F)cc3)CC2)Nc2ccccc21 | 8.9µM*
COc1cccc(C(=O)NC(C(=O)N2CCCCC2)C2CCN(C(=O)c3cccc(F)c3)CC2)c1 (configuration not stated) | 8.9µM*
CN(Cc1ccsc1)C1CCc2ccccc21 (configuration not stated) | -13%[44.1 µM]
Cc1cnc(-c2ccncc2)n1CCNC(=O)CCC1CCCC1 | -2%
CCN(CC)c1cc(CCC(=O)N2CCN(c3cccc(OC)c3)CC2)ccn1 | i
COCC[C@]1(O)CCN(C(=O)COc2ccc3c(c2)OCO3)C[C@H]1C | -8%
COc1ccccc1-c1ccc(CN2CCCC(c3nc4ccc(C)cc4c(=O)[nH]3)C2)cc1 (configuration not stated) | 7.9µM*!
Cc1ccc(NC(=O)Cn2cc(C(=O)c3ccco3)c3ccccc32)cc1C | 8.9µM*
CNC(=O)[C@@H]1CN(C(=O)c2cc(C)[nH]n2)C[C@H]1C1CCN(C)CC1 | 12%
COc1ccc(CCNC(=O)c2cccc(Nc3nc4ccccc4nc3-n3nc(C)cc3C)c2)cc1OC | -14%
COCc1cc(=O)n(CC(=O)Nc2cc(F)ccc2F)c(N2CCOCC2)n1 | i
COc1ccc(-c2cc(C(=O)NCc3c(C)cc(C)[nH]c3=O)c3c(c2)N(C)CCO3)cc1 | -1%[44.1 µM]
NCc1ccc(Oc2ccc(F)c(Cl)c2)cc1 | -26%[44.1 µM]
COc1cccc(NC(=O)[C@@H]2C[C@H](c3ccc(F)cc3)N([S+](C)(=O)[O-])C2)c1 | 6.3µM*
COc1cccc(CC(=O)N2C[C@@H](F)C[C@H]2C(=O)N2CCOCC2)c1 | -5%
Cc1ccc(CSc2nc3ccncc3n2Cc2nc(-c3ccccc3C)oc2C)cc1 | 11%
CN(Cc1ccc(F)cc1)Cc1ccc(N(C)C)cc1 | i
COC(=O)c1scc(-c2ccc(C)cc2)c1S(=O)(=O)Nc1ccc(NC(C)=O)cc1 | i

High-throughput results deposited in PubChem BioAssay by National Center for Advancing Translational Sciences (NCATS).
